A selection: hits, their analogues and other compounds. The true share with any hit is near 4.9%.
MPTP inh = mitochondrial permeability transition pore inhibitors, primary screen, biochemical, isolated mouse mitochondria, absorbance; Ca2+ swelling absorbance, 30 min; 360,000 tested, 1.4% active; inhibition, % at 10 µM; AID 602449, 2012;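 active = inhibition of 50% or more, scaled per plate between neutral and stimulator controls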
dFosB act = activators of delta FosB homodimer, primary screen, biochemical, fluorescence polarization, TAMRA-CDK5 oligo, single point. Protein FosB (Mus musculus), P13346. purified delta FosB; percent of positive-control signal above neutral wells. activation, % at 25 µM. 340,000 tested, 0.99% active. AID 493131, 2011;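 active = mean activation above about 17%, with every replicate also reaching it, limit read from the data, passing the limit was not always enough; inconclusive = only one of the two conditions met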
Platelet DG rel = inhibitors of platelet dense granule secretion, primary screen, cell-based, MLPCN, human platelets. 300,000 tested, 0.22% active. human platelet-rich plasma, SFLLRN dense granule ATP release, luminescence. AID 1663, 2009. inhibition, %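 (compounds screened at 7.5 µM in platelet-rich plasma)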;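 active = mean replicate score, as percent of positive control, at or above 50; inconclusive = mean below 50 but at least one replicate at or above 50; inactive = mean and every replicate below 50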
HSF1 inhib = HSF1 inhibitors in luciferase reporter cells, primary screen, cell-based, NIH3T3, luminescence; NIH3T3-HGL HSE-luciferase, MG132-induced, luminescence 8 h; active compounds read low; AID 2098, 2009; 300,000 tested, 0.77% active; activity change, negative = inhibition, % at 7.5 µM (by protocol);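 active = more than half of replicate wells show activity change below -50%, luminescence cut by over half; inconclusive = some wells, but at most half, below -50%; inactive = no replicate well below -50%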;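 note: luciferase reports HSF-1 transcriptional activity via heat shock element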
HSP90 refold inh = HSP90 inhibitors, primary screen, cell lysate, luminescence; Heat shock protein HSP 90 (rabbit reticulocyte lysate; luciferase refolding); Rabbit reticulocyte lysate, luciferase refolding luminescence, 3 h; inhibition, % at 5.6 µM; 290,000 tested, 0.91% active;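 active = inhibition above the screen-wide mean plus 3 SD, computed separately per campaign, cut at about 16% in these data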;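 note: inhibitors lower the luminescence because luciferase stays unfolded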
HSF-1 act = HSF-1 activators, primary screen, NIH3T3-HGL cells, MG132 stress, luminescence, single point | AID 504408, 2011 | NIH3T3-HGL HSF-1 luciferase reporter, 8 h; 100% = twice DMSO control signal | activation, % at 9 µM | 300,000 tested, 1.7% active;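 active = mean replicate activation of at least 50% with a set share of replicates each reaching 50%; inconclusive = only one of those two conditions met; inactive = mean below 50% and too few replicates reaching it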
HSP90 confirm = HSP90 inhibitors, confirmation, cell lysate, luminescence | shares compounds with HSP90 refold inh | rabbit reticulocyte lysate, luciferase refolding luminescence, 3 h | inhibition, % at 5.9 µM | 2,300 tested, 64% active | AID 1846, 2009; in the data active = inhibition above about 18%
FLuc counter = firefly luciferase inhibitors, HSP90 counter-screen, confirmation, artefact control for HSP90 inhibitor project, biochemical, luminescence, triplicate; shares compounds with HSP90 refold inh; purified native firefly luciferase; inhibition, % at 5.9 µM; 2,300 tested, 48% active; AID 1847, 2009;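 active = inhibition above the mean inhibition of all tested sample wells plus 3 SD, cut at about 10% in these data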
Target sequence (P08659 whole entry, looked up): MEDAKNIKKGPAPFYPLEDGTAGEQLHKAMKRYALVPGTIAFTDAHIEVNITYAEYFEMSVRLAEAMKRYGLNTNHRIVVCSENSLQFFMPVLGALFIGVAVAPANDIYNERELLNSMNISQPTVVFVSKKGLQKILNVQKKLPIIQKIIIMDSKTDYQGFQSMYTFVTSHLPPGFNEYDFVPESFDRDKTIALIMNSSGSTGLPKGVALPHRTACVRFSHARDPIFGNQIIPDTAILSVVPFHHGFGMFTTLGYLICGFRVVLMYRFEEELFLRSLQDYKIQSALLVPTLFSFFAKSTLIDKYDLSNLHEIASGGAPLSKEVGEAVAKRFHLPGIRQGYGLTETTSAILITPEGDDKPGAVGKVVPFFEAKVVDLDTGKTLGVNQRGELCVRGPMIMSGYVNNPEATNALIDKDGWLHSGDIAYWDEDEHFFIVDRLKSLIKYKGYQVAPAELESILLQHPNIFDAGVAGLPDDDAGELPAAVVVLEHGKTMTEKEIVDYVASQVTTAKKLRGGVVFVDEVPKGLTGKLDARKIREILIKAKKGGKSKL
Each line names hits and unclear results; the compound was inactive in the other large screens (follow-up assays come after a bar, where shown); ! = not confirmed by another sample.

CCC(=O)Nc1ccccc1C(=O)OCC(=O)c1ccccc1	HSP90 refold inh 52, HSF-1 act 79 | HSP90 confirm 66 | FLuc counter inactive
O=C(O)c1ccc2nc(CO)[nH]c2c1	HSP90 refold inh 36 | HSP90 confirm 20 | FLuc counter inactive
Cc1cc(/C=N/NC(=O)c2cccs2)c(C)n1-c1ccccc1	HSF1 inhib -69, HSP90 refold inh 57 | HSP90 confirm 71 | FLuc counter 66
Cc1nc(NC(=O)c2cc3ccccc3o2)sc1C	HSP90 refold inh 39.9 | HSP90 confirm 53.6 | FLuc counter 47.3
CC(=O)Nc1ccc2nc(NC(=O)COc3ccccc3)sc2c1	none
Cc1nnc(SCC(=O)Nc2cccc(S(=O)(=O)NC3=NCCCCC3)c2)n1Cc1ccccc1	none
Cc1ccc(CCC(=O)Nc2ccc(C#N)cc2)o1	none
COc1ccc(CCN2CCCC(CN(C)C(=O)c3ccoc3)C2)cc1 (configuration not stated)	none
CCN(CC)c1ccc(SS(=O)(=O)O)cc1	HSP90 refold inh 25! | HSP90 confirm 69 | FLuc counter inactive
COc1ccc(CCCNC(=O)C2Cc3c(-c4cccc(C(C)=O)c4)ccnc3O2)cc1 (configuration not stated)	none (no result: dFosB act, Platelet DG rel, HSF1 inhib, HSP90 refold inh, HSF-1 act)
COc1ccc(C(=O)CC(=O)c2ccccc2O)cc1	none
CC1CCN(S(=O)(=O)c2ccc3c(c2)N(CC(=O)NCCN2C(C)CCCC2C)C(=O)CS3)CC1 (configuration not stated)	HSP90 refold inh 21 | HSP90 confirm inactive | FLuc counter inactive
C/C(=C\C(=O)c1ccc(C)cc1)NCc1ccc(F)cc1	none
O=C(Nc1ccccc1NC(=O)c1csnn1)c1csnn1	none
Clc1ccc(CO/N=C2\CCCc3nonc32)cc1	none
CC(C)(C)c1ccc(/C=C2\SC(=O)N(CCNC(=O)c3cccc(S(=O)(=O)N4CCOCC4)c3)C2=O)cc1	HSF1 inhib -63, HSP90 refold inh 21 | HSP90 confirm 74 | FLuc counter 70
O=C(Nc1ccc(Cl)cc1)NC1CCCCC1	none (no result: Platelet DG rel)
O=C(O)C1C2C=CC(C2)C1C(=O)Nc1cccc(C(=O)N2CCCCC2)c1 (configuration not stated)	HSP90 refold inh 30 | HSP90 confirm inactive | FLuc counter inactive
O=C(Nc1nc2ccccc2[nH]1)c1ccc(Cl)cc1	HSP90 refold inh 46 | HSP90 confirm 65 | FLuc counter 58
CCOc1ccc(N)c(SSc2cc(OCC)ccc2N)c1	HSP90 refold inh 30 | HSP90 confirm 41 | FLuc counter 9.6
CCCOc1ccc(/C=N/Nc2ccc(C(=O)O)cc2)c(OCCC)c1	HSF1 inhib -56, HSP90 refold inh 29 | HSP90 confirm 44 | FLuc counter 48
Cc1csc(NC(=O)c2cnc3ccccc3n2)n1	HSP90 refold inh 43 | HSP90 confirm 53 | FLuc counter 40
N/C(=N\OC(=O)c1ccc(Br)o1)c1ccccn1	HSP90 refold inh 23 | HSP90 confirm inactive | FLuc counter 44
O=[N+]([O-])c1ccc(S(=O)(=O)Nc2ccc3c(c2)OCCO3)cc1	HSP90 refold inh 27 | HSP90 confirm inactive | FLuc counter inactive
N#Cc1ccc(-c2ccc(OCC(=O)Nc3cccnc3)cc2)cc1	none
CCCc1ccc(-c2ccc(F)c(N)c2)nc1	Platelet DG rel inconclusive, HSP90 refold inh 53 | HSP90 confirm 77 | FLuc counter 69
O=C(NCc1ccccc1)C1Cc2c(-c3ccc4c(c3)OCO4)ccnc2O1 (configuration not stated)	none (no result: dFosB act, Platelet DG rel, HSF1 inhib, HSP90 refold inh, HSF-1 act)
Cc1ccccc1NC(=S)NNC(=O)c1csc2c1CCC(C)C2 (configuration not stated)	HSF1 inhib -69, HSP90 refold inh 67 | HSP90 confirm 61 | FLuc counter 52
O=S(=O)(Nc1cc(Sc2ncn[nH]2)c(O)c2ccccc12)c1ccccc1	HSP90 refold inh 93 (no result: Platelet DG rel, HSF1 inhib, HSF-1 act) | HSP90 confirm inactive | FLuc counter 9.4
COc1ccc(/C=N/Nc2nnc(C)n2N)cc1OC	HSP90 refold inh 19 | HSP90 confirm inactive | FLuc counter inactive
CC1CCN(S(=O)(=O)c2ccc(NC(=O)c3ccccc3F)cc2)CC1	none
O=C(NC(=O)c1ccccc1)Nc1ccccc1	HSP90 refold inh 64 | HSP90 confirm 59 | FLuc counter 47
O=C(NCCOc1ccccc1)C1CCC(=O)N(CCCN2CCOCC2)C1 (configuration not stated)	none
CC(=O)c1cccc(NC(=O)CC2Oc3ccc(C)cc3NC2=O)c1 (configuration not stated)	none
CC1(C)C(=O)NCCN1C(=O)CC1C(=O)NCCN1CC(c1ccccc1)c1ccccc1 (configuration not stated)	HSP90 refold inh 24 | HSP90 confirm inactive | FLuc counter inactive
CN(C)c1ccc(-c2nc3cc(N)ccc3o2)cc1	HSP90 refold inh 30 | HSP90 confirm 55 | FLuc counter 51
Cn1c(/C=C/c2ccc(Cl)cc2)nc2ccccc2c1=O	none
Cc1ccc(C(=O)COc2cc(C)nc3nncn23)cc1	none
O=C(Oc1ccc[nH]c1=O)c1cc([N+](=O)[O-])cc([N+](=O)[O-])c1	none | HSP90 confirm inactive | FLuc counter inactive
COCCCn1c(O)c(/C=C2\N=C(C#N)C(=Nc3ccc(C)cc3)O2)sc1=S	none
CC(C)c1cc(C(N)=O)c(NC(=O)c2cccc(COc3ccc(Cl)cc3)c2)s1	HSP90 refold inh 49.0 | HSP90 confirm 71.3 | FLuc counter 68.6
O=[N+]([O-])c1ccc(C(=S)N2CCCC2)cc1	none
Cc1nc(NC(=O)CSc2nc(N)cc(N)n2)sc1C	none
Cn1cnc(S(=O)(=O)N2CCCCC2c2cc(C(=O)Nc3ccccc3Cl)no2)c1 (configuration not stated)	none (no result: dFosB act, Platelet DG rel, HSF1 inhib, HSP90 refold inh, HSF-1 act)
Cc1ccccc1NC(=O)NC1(C(=O)N2CCC(O)CC2)CCCCC1	none
CC(C)(C)[C@@H]1C=C(C(=O)O)O[C@H](OCCCCO)C1	none (no result: HSP90 refold inh)
COc1ccccc1NC(=O)CCCNC(=O)Cn1cnc2sc(C)c(C)c2c1=O	none
CC1(C)NC(=O)N(CCOc2cccc(Cl)c2Cl)C1=O	HSP90 refold inh 18 | HSP90 confirm inactive | FLuc counter inactive
